From PubChem BioAssay (EPA / NIEHS) come the findings set out here.

Assay [1] in a line: ATG_NF_kB_CIS: Attagene CIS-FACTORIAL HepG2 Assay for human Nuclear Factor Kappa B (NF-kB) (AID 2282991; active = hit-call score of the fitted dose curve at least 0.9, where 1 is the maximum; inactive = score below 0.9). To be noted: HepG2 Attagene cis-factorial NF-kB reporter mRNA; actives raise or lower the signal. The essentials: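 HepG2, transient multi-reporter transfection, cis promoter elements (endogenous TFs). 24 h exposure. Total RNA → RT → PCR → 6-FAM label → HpaI → CE. Gain/loss vs DMSO.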

A short description of assay [2]: ATG_NRF2_ARE_CIS: Attagene CIS-FACTORIAL HepG2 Assay for human Nuclear Factor Erythroid 2 Related Factor 2 (NFR2) response to Antioxidant Response Elements (ARE) (AID 2282992; active = hit-call score of the fitted dose curve at least 0.9, where 1 is the maximum; inactive = score below 0.9;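 for AC50: reporter mRNA level measured by RT-PCR and capillary electrophoresis fluorescence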). To be noted: HepG2 Attagene ARE/NRF2 reporter, transcription factor activity; actives raise or lower the signal. The essentials:
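Endogenous transcription factor activity in human liver HepG2 cells is tracked via a cis-element-driven reporter within a multiplexed set. mRNA induction is read by RT-PCR and capillary electrophoresis after 24 h, with DMSO as baseline.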

Assay [3] can be described thus: ATG_Oct_MLP_CIS: Attagene CIS-FACTORIAL HepG2 Assay for human Octamer-Binding Transcription Factor (Oct) (AID 2282993; active = hit-call score of the fitted dose curve at least 0.9, where 1 is the maximum; inactive = score below 0.9). The note with it: HepG2 Attagene cis-factorial Oct reporter, mRNA; actives raise or lower the signal. The essentials: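 HepG2 cells transiently transfected with cis-element-driven reporter transcription units (endogenous TF activity); 24 h compound exposure. Reporter mRNA quantified by RT-PCR, 6-FAM labelling, HpaI digestion and capillary electrophoresis; bidirectional fit versus DMSO baseline.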

Assay [4] deals with Cellular tumor antigen p53 (Homo sapiens) (UniProt P04637). Briefly: ATG_p53_CIS: Attagene CIS-FACTORIAL HepG2 Assay for human p53 Transcription Factor (AID 2282994; active = hit-call score of the fitted dose curve at least 0.9, where 1 is the maximum; inactive = score below 0.9). To be noted: HepG2 p53 cis-element reporter, Attagene mRNA; actives raise or lower the signal. The essentials: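 Steps: transfect HepG2 with multiplexed cis reporter constructs; dose chemicals 24 h; extract RNA, reverse-transcribe, PCR-amplify reporter sequences; FAM-label, HpaI-digest, resolve fragments by CE. Activity fitted both directions relative to DMSO.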
Cellular tumor antigen p53 (Homo sapiens), sequence (P04637 whole entry, looked up, the tested form may be a part): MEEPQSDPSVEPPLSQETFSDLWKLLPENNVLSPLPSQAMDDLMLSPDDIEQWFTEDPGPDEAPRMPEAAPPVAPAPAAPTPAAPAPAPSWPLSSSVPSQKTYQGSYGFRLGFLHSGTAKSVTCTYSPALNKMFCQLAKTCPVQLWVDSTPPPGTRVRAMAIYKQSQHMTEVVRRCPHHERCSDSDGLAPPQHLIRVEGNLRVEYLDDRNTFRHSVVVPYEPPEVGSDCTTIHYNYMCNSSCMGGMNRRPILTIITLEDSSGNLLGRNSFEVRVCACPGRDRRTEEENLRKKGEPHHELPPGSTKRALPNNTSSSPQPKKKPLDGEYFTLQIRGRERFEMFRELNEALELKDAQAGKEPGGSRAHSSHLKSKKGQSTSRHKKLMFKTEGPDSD

The nature of assay [5]: BSK_3C_TissueFactor: BioMAP Diversity Plus: 3C Assay for Tissue Factor Biomarker Activity (AID 2282997; active = hit-call score of the fitted dose curve at least 0.9, where 1 is the maximum; inactive = score below 0.9). To be noted: BioMAP 3C HUVEC, tissue factor biomarker readout; actives raise or lower the signal. Put shortly: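 In this endothelial system, HUVEC are treated for 24 h and Tissue Factor is assessed by ELISA, normalised to DMSO.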
Assay [6] in a line: BSK_3C_uPAR: BioMAP Diversity Plus: 3C Assay for Urokinase-type plasminogen activator receptor (uPAR) Biomarker Activity (AID 2282998; active = hit-call score of the fitted dose curve at least 0.9, where 1 is the maximum; inactive = score below 0.9). To be noted: BioMAP 3C HUVEC, uPAR biomarker ELISA; actives raise or lower the signal. Put shortly:
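Primary human umbilical vein endothelial cells, 3C system; surface uPAR measured by ELISA 24 h after dosing. Cytotoxicity via SRB total protein in parallel cultures; bidirectional fit against DMSO.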

A short description of assay [7]: BSK_3C_VCAM1: BioMAP Diversity Plus: 3C Assay for Vascular cell adhesion molecule 1 (VCAM1) Biomarker Activity (AID 2282999; active = hit-call score of the fitted dose curve at least 0.9, where 1 is the maximum; inactive = score below 0.9). To be noted: BioMAP 3C HUVEC, VCAM1 ELISA, cytokine-stimulated; actives raise or lower the signal. The essentials:
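Activity fitted in both directions relative to DMSO, with ELISA measurement of the surface marker on primary HUVEC (3C) at 24 h post-treatment; parallel SRB staining (0.1% SRB, TCA-fixed, 560 nm) flagged overt cytotoxicity.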
(In general: ELISA stands for enzyme-linked immunosorbent assay.)

A short description of assay [8]: BSK_4H_Eotaxin3: BioMAP Diversity Plus: 4H Assay for Eotaxin 3 Biomarker Activity (AID 2283000; active = hit-call score of the fitted dose curve at least 0.9, where 1 is the maximum; inactive = score below 0.9;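 note: CCL26 protein level quantified by ELISA in parallel with SRB cytotoxicity check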). The note with it: primary human endothelial cells (HUVEC); actives raise or lower the signal. Put shortly: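 ELISA quantitation of CCL26 (Eotaxin-3) protein from chemically dosed human vascular endothelial cells at 24 h; increases and decreases both scored relative to DMSO-treated baseline.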

Assay [9] addresses human Peroxisome Proliferator-activated Receptor alpha (PPARa), PPARA (gene 5465) (UniProt Q07869). Briefly: ATG_PPARa_TRANS: Attagene TRANS-FACTORIAL HepG2 Assay for human Peroxisome Proliferator-activated Receptor alpha (PPARa) (AID 2283001). The essentials: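 Reporter transcripts quantified by RT-PCR plus capillary electrophoresis after 24 h treatment, fitted upward relative to DMSO. Cells: human HepG2 transiently carrying multiple GAL4-UAS reporter units driven by NR-Gal4 chimeras.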

Read-out in assay [10]: Intercellular Adhesion Molecule 1 (ICAM1), ICAM1 (gene 3383)
Briefly: BSK_3C_ICAM1: BioMAP Diversity Plus: 3C Assay for Intercellular Adhesion Molecule 1 (ICAM1) Biomarker Activity (AID 2283003; active = hit-call score of the fitted dose curve at least 0.9, where 1 is the maximum; inactive = score below 0.9). To be noted: primary human endothelial cells (HUVEC); actives raise or lower the signal. The essentials: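 Chemicals are dosed onto primary human umbilical vein endothelium (3C system). After 24 h, ICAM-1 is measured by ELISA, and responses are fitted bidirectionally relative to DMSO.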

For assay [11], the target named is human Retinoic Acid Receptor beta (RARb), RARB (gene 5915) (UniProt P10826). Briefly: ATG_RARb_TRANS: Attagene TRANS-FACTORIAL HepG2 Assay for human Retinoic Acid Receptor beta (AID 2283004). The essentials:
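Fluorescent capillary-electrophoresis detection of GAL4-UAS reporter mRNA defines the endpoint, with induction over DMSO-treated wells scored as activity. Transiently transfected human hepatoma HepG2 cells expressing exogenous NR–Gal4 proteins are exposed to test chemicals for 24 h.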

The target in assay [12] is Retinoic acid receptor alpha (Homo sapiens) (UniProt P10276). Briefly: ATG_RARa_TRANS: Attagene TRANS-FACTORIAL HepG2 Assay for human Retinoic Acid Receptor alpha (RARa) (AID 2283005). Put shortly:
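Reporter transcripts, measured by RT-PCR with fluorescent labeling and capillary electrophoresis after 24 h dosing, reflect activity of an exogenous human RARa–GAL4 fusion in transiently transfected HepG2. Fitted for increase relative to DMSO.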

A short description of assay [13]: BSK_3C_Proliferation: Cell Proliferation Assessment in the BioMAP Diversity Plus: 3C Assay (AID 2283006; active = hit-call score of the fitted dose curve at least 0.9, where 1 is the maximum; inactive = score below 0.9). The note with it: primary human endothelial cells (HUVEC). The essentials: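 Cells (human umbilical vein endothelial, sub-confluent) receive test chemical; after 48 h they are fixed in 10% trichloroacetic acid, stained with 0.1% SRB and read at 560 nm. Activity is referenced to DMSO, fitting increases and decreases.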

Assay [14] has as its target Peroxisome proliferator-activated receptor gamma (Homo sapiens) (UniProt P37231). Briefly: ATG_PPARg_TRANS: Attagene TRANS-FACTORIAL HepG2 Assay for human Peroxisome Proliferator-activated Receptor-gamma (PPARg) (AID 2283007). The essentials: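 Multiplexed reporter transcription units in HepG2, 24 h dosing, reporter transcripts quantified by fluorescent RT-PCR and capillary electrophoresis. Increase over DMSO scored.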

For assay [15], the target named is human Retinoic Acid Receptor gamma (RARg), RARG (gene 5916) (UniProt P13631). As to the kind of experiment: ATG_RARg_TRANS: Attagene TRANS-FACTORIAL HepG2 Assay for human Retinoic Acid Receptor gamma (RARg) (AID 2283009). Put shortly: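 TRANS format measured activity of exogenous NR-GAL4 fusion (RARg) in transfected HepG2 liver cells after 24 h dosing. Induced reporter RNA was detected by RT-PCR/capillary electrophoresis fluorescence, analysed in the positive direction against DMSO.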
human Retinoic Acid Receptor gamma (RARg), RARG (gene 5916), sequence (P13631 whole entry, looked up, the tested form may be a part): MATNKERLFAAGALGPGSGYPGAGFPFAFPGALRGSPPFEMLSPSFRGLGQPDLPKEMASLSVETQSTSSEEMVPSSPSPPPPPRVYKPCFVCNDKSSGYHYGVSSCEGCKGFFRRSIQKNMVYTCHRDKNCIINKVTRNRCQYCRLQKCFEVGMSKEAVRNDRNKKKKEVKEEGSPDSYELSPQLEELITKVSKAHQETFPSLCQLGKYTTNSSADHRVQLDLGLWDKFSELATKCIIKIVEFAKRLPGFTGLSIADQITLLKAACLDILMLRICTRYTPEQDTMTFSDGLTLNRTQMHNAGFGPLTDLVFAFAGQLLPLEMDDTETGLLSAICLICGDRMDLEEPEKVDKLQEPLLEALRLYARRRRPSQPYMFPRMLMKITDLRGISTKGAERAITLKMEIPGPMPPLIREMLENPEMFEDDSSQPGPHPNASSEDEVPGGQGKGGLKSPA

The target in assay [16] is human RAR-related Orphan Receptor gamma (RORg), RORC (gene 6097) (UniProt P51449). As to the kind of experiment: ATG_RORg_TRANS: Attagene TRANS-FACTORIAL HepG2 Assay for human RAR-related Orphan Receptor gamma (RORg) (AID 2283011). Put shortly:
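Chimeric RORg-Gal4 transactivation in transfected HepG2; 24 h exposure; RT-PCR/capillary electrophoresis readout of reporter mRNA, DMSO baseline.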

Assay [17] has as its target Myc proto-oncogene protein (Homo sapiens) (UniProt P01106). Briefly: ATG_Myc_CIS: Attagene CIS-FACTORIAL HepG2 Assay for human Myelocytomatosis (Myc) Proto-Oncogene Transcription Factor (AID 2282990; active = hit-call score of the fitted dose curve at least 0.9, where 1 is the maximum; inactive = score below 0.9). The note with it: HepG2, Attagene cis-reporter transcription factor activity; actives raise or lower the signal. The essentials: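 Cells of the HepG2 human liver line bear multiple cis-driven reporter transcription units. Reporter mRNA after 24 h exposure is reverse-transcribed, amplified, labelled and resolved by capillary electrophoresis, with gain- or loss-of-signal fitting relative to DMSO.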

Assay [18] concerns the target human Peroxisome Proliferator-activated Receptor delta (PPARd), PPARD (gene 5467) (UniProt Q03181). As to the kind of experiment: ATG_PPARd_TRANS: Attagene TRANS-FACTORIAL HepG2 Assay for human Peroxisome Proliferator-activated Receptor delta (PPARd) (AID 2283002). Put shortly:
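Cell-based TRANS reporter: HepG2, transient MRTU transfection, 24 h exposure. Readout = reporter mRNA (RT-PCR/CE, 6-FAM). Gain-of-signal fit vs DMSO control.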

The target in assay [19] is human RAR-related Orphan Receptor beta (RORb), RORB (gene 6096) (UniProt Q92753). Briefly: ATG_RORb_TRANS: Attagene TRANS-FACTORIAL HepG2 Assay for human RAR-related Orphan Receptor beta (RORb) (AID 2283010). The essentials:
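Transfect HepG2 with multiple GAL4-UAS reporter transcription units; dose chemicals for 24 h; isolate RNA, reverse-transcribe and PCR-amplify reporter sequences; label, digest and resolve fragments by capillary electrophoresis; fit increases relative to DMSO.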

Assay [20] concerns the target Nuclear receptor subfamily 1 group I member 2 (Homo sapiens) (UniProt O75469). As to the kind of experiment: ATG_PXR_TRANS: Attagene TRANS-FACTORIAL HepG2 Assay for human Pregnane X Receptor (PXR) (AID 2283008). Put shortly: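 HepG2 transfected (FuGene 6) with GAL4-UAS reporter units + PXR-Gal4 chimera; dosed 24 h. Total RNA → oligo(dT) RT → PCR → 6-FAM primer extension → HpaI cut → CE. Gain-of-signal vs DMSO.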

As usually defined, the AC50 is the concentration giving half of the maximal activity seen.

Results filed as inconclusive are left out. The source made the active and inactive calls. Rule for the calls, unless noted: active = hit-call score of the fitted dose curve at least 0.9, where 1 is the maximum; inconclusive = response in the unintended direction; inactive = score below 0.9.

Nuclear receptor subfamily 1 group I member 2 (Homo sapiens), sequence (O75469 whole entry, looked up, the tested form may be a part): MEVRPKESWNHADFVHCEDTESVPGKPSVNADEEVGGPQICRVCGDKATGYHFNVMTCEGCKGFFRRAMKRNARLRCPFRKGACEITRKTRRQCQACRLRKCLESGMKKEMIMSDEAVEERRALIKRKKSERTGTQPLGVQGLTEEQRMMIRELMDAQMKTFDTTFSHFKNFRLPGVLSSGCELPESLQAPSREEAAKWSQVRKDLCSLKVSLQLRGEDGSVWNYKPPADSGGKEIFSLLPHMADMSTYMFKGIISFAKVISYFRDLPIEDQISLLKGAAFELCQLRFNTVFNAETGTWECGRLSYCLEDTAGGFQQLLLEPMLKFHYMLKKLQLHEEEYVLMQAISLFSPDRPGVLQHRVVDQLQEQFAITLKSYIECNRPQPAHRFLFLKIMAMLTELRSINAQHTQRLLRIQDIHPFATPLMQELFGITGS
Peroxisome proliferator-activated receptor gamma (Homo sapiens), sequence (P37231 whole entry, looked up): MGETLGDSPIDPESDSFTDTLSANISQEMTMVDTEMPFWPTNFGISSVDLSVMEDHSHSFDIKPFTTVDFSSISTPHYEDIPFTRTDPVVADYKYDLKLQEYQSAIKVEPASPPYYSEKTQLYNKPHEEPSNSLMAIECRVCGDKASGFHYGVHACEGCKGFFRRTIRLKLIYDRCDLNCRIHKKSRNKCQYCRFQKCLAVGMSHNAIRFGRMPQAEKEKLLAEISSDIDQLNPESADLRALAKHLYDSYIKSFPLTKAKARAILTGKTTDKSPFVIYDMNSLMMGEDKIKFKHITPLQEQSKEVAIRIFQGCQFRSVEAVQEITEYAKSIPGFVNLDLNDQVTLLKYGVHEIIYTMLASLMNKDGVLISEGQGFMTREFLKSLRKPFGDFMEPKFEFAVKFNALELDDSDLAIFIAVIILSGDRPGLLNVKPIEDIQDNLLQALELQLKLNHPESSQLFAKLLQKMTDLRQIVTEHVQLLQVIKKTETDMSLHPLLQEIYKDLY
Myc proto-oncogene protein (Homo sapiens), sequence (P01106 whole entry, looked up): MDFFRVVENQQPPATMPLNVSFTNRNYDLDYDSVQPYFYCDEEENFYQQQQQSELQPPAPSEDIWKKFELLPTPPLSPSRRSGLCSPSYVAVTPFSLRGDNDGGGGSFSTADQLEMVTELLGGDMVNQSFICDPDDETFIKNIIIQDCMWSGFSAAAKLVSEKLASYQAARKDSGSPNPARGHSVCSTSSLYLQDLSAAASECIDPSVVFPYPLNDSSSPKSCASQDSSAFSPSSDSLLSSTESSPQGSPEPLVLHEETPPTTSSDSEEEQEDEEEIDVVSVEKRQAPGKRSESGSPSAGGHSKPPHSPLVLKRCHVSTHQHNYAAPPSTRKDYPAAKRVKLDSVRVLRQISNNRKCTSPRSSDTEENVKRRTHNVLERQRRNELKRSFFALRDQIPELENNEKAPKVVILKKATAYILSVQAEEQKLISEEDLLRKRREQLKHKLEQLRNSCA
human RAR-related Orphan Receptor gamma (RORg), RORC (gene 6097), sequence (P51449 whole entry, looked up, the tested form may be a part): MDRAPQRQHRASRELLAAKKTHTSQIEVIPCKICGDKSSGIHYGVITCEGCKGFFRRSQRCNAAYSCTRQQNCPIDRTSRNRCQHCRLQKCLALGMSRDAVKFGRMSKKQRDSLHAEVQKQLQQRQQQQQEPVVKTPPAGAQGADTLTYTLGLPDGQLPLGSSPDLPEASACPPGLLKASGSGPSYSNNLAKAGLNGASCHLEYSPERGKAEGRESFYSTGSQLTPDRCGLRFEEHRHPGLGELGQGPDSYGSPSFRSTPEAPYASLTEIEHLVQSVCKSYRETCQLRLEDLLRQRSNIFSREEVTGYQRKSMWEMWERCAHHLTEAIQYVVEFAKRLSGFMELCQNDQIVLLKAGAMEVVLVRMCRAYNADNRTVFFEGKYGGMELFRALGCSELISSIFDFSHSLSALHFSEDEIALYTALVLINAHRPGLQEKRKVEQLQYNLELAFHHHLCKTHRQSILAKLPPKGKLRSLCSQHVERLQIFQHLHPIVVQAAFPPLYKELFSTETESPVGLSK
human Retinoic Acid Receptor beta (RARb), RARB (gene 5915), sequence (P10826 whole entry, looked up, the tested form may be a part): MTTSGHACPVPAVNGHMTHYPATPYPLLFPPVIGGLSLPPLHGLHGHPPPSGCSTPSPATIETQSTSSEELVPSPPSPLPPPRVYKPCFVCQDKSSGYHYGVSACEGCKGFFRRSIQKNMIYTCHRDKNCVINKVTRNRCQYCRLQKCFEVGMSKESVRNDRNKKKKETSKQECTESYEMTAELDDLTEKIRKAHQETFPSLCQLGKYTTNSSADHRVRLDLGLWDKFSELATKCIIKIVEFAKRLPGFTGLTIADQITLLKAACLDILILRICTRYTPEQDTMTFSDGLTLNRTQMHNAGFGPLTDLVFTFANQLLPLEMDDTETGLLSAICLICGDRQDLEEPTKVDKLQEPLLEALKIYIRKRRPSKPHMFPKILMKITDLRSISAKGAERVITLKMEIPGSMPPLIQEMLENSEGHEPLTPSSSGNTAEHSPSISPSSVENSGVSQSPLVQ
human Peroxisome Proliferator-activated Receptor alpha (PPARa), PPARA (gene 5465), sequence (Q07869 whole entry, looked up, the tested form may be a part): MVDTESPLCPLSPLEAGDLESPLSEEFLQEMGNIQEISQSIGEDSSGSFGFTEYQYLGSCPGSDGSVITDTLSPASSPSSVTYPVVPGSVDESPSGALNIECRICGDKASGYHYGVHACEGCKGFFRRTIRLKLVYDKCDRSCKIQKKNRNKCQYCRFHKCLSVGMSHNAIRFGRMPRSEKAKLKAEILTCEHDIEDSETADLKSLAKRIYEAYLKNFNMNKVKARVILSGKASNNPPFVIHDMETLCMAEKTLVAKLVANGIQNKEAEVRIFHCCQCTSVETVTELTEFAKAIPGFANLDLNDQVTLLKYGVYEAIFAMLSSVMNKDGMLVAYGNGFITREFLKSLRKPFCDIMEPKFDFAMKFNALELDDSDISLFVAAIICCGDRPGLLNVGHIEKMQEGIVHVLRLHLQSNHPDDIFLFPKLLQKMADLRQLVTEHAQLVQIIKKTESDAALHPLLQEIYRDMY
human Peroxisome Proliferator-activated Receptor delta (PPARd), PPARD (gene 5467), sequence (Q03181 whole entry, looked up): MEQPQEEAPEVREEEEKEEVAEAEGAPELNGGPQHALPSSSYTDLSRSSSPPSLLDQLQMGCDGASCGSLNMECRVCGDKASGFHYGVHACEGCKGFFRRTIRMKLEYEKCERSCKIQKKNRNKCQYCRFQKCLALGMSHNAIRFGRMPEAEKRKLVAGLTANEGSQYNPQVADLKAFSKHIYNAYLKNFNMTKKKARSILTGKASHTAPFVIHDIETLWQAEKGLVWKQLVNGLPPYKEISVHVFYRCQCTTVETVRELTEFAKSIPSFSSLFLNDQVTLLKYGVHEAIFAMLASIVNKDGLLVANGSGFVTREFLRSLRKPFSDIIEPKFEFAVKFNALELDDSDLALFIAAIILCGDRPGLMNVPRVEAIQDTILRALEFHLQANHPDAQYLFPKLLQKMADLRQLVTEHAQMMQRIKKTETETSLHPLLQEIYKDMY
Retinoic acid receptor alpha (Homo sapiens), sequence (P10276 whole entry, looked up, the tested form may be a part): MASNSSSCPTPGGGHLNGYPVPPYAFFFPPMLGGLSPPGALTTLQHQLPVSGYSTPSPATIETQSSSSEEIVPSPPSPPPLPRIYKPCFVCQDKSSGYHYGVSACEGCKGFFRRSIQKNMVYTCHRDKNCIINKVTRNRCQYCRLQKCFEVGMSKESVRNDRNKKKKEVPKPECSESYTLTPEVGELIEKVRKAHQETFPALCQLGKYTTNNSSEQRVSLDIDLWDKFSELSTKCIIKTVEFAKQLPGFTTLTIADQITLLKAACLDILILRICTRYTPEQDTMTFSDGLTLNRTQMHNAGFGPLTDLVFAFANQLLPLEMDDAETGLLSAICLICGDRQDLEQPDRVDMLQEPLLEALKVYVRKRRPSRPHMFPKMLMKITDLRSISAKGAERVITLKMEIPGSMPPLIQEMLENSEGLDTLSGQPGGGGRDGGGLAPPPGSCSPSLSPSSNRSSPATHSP

On to `Cc1cc(CCC(=O)OCCOCCOCCOC(=O)CCc2cc(C)c(O)c(C(C)(C)C)c2)cc(C(C)(C)C)c1O`, for which the compound was called inactive in [1], in assay [3], in [4], in assay [5], in assay [7] and in assay [8]. The result in assay [9], in assay [10], in assay [11], in assay [12], in assay [13] and in assay [15] was inactive. Further, in assay [16], the compound was called inactive. Also, the results for the AC50 in assay [2], in [6] and in assay [14] were 23.4 µM (active), 17.8 µM (active) and 24.2 µM (active), respectively.
Consider `Nc1ccc2cc(S(=O)(=O)O)cc(O)c2c1N=Nc1ccccc1C(F)(F)F`, for which the compound was called inactive in assay [17], in assay [2], in [3], in [9], in assay [18] and in assay [11]. Further, the compound was called inactive in assay [12], in assay [14] and in assay [19].
Regarding `CCOC(=O)COC(=O)c1cc(Oc2ccc(C(F)(F)F)cc2Cl)ccc1[N+](=O)[O-]`, the call in [17], in assay [3], in assay [4], in assay [18] and in assay [15] was inactive. Besides, the AC50 in assay [14] was 11.1 µM (active); in [20], 22.2 µM (active).
With `CC/C=C\CC/C=C/CO`, the result in [17], in assay [3], in assay [9], in [18] and in assay [20] was inactive. Also, the AC50 in assay [2] was 48.2 µM (active); in [14] it was 52.9 µM (active).
Regarding `C=C1C[C@]23C[C@@]1(O)CC[C@H]2[C@@]12C=C[C@H](O)[C@@](C)(C(=O)O1)[C@H]2[C@@H]3C(=O)O`, the result in [17], in assay [2], in [3], in [18], in [14] and in assay [16] was inactive.
In the case of `CCOc1ccc(NC(=O)CC(C)=O)cc1`, the call in assay [17], in assay [2], in assay [3], in assay [11] and in assay [20] was inactive.
Turning to `CCOc1ccc(N=Nc2ccc(C=Cc3ccc(N=Nc4ccc(OCC)cc4)cc3S(=O)(=O)O)c(S(=O)(=O)O)c2)cc1`, the outcome in assay [17], in [2], in [4], in [18], in assay [11] and in [14] was inactive. For the same compound, the compound was classed as inactive in [20] and in assay [15].
In the case of `C=C(C)C(=O)OCCOC1CC2CC1C1C=CCC21` (stereo unspecified), the compound was called inactive in assay [17], in [3], in assay [9], in [18], in [14] and in assay [20]. Further, the compound was called inactive in assay [16]. The AC50 in assay [2] is 177 µM (active).
